Screening data from PubChem BioAssay.
Nrf2 inh = Nrf2 pathway inhibition. Potency, µM (highest dose often 46 µM), for the others: top-dose activity change, negative = inhibition, usual class: inhibitors. actives 2.1% (n = 360,000). A549 ARE-Fluc reporter, luciferase luminescence, 18-24 h; further: on the % scale 0 is the no-effect control and ±100 the full control effect; nearly all actives have a fitted effect of over 60% in size
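Quantitative HTS in A549 cells stably bearing an antioxidant response element-firefly luciferase construct. Inhibition of Nrf2-driven transcription was scored by luminescence after 18-24 h of compound exposure at 37 °C.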
A549 viability = kills or reduces viability of A549 cells in Nrf2 counter-screen | A549 ARE-Fluc cells, CellTiter-Fluor viability, 18-24 h | Potency, µM (top dose mostly 46 µM), inactives show at the top dose activity change, negative = cytotoxicity, most hits filed as inhibitors | actives 0.16% (n = 390,000); further: on the % scale 0 is the no-effect control and ±100 the full control effect
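Cytotoxicity counterscreen: CellTiter-Fluor fluorescence was measured in A549 ARE_Fluc cells after 18-24 h of compound exposure in a concentration series. The subsequent BugLite luminescent read reports ARE-luciferase activity.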
S2 tox = reduces viability in counter-screen for ATXN expression inhibitors; Potency, µM (top dose mostly 56.7 µM), most hits filed as cytotoxic; S2 cells (HEK-293 line with an ATXN2-luciferase reporter) viability, CellTiter-Fluor protease fluorescence, 24 h; actives 0.49% (n = 400,000); further: nearly all actives have a fitted effect of over 40% in size
HepG2 tox = counter-screen for TGF-b inhibitors: cytotoxicity in HepG2 cells. HepG2 CAGA-GFP viability, ATP luminescence, 18 h. actives 0.76% (n = 410,000). Potency, µM (top dose mostly 46.1 µM), for the others: top-dose activity change, negative = cytotoxicity, actives largely listed as cytotoxic
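HepG2 CAGA-GFP cells (1000/well, DMEM with 1% FBS) received compound, then TGF-beta at 500 pg/mL final, and were incubated 18 hours at 37 degrees C. Viability was read by CellTiter-Glo luminescence. Media-only wells were set as complete cell-killing and DMSO as no toxicity.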
ATXN2 expr inh = ATXN2 expression inhibition. HEK-293 ATXN2-luciferase reporter, luminescence, 24 h. Potency, µM (top dose mostly 57 µM), inactives show at the top dose activity change, negative = inhibition, usual class: inhibitors. actives 0.72% (n = 360,000). AID 1745845; further: on the % scale 0 is the no-effect control and ±100 the full control effect; nearly all actives have a fitted effect of over 55% in size
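qHTS (up to 57 uM final) was run with 24 h compound exposure of reporter cells at 37 °C. Each well was multiplexed: SteadyGlo luminescence measured ATXN2-luciferase expression after a fluorogenic Gly-Phe-AFC viability readout (25 uM final).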
TGFb SMAD3 inh = inhibitors of TGF-b signaling; HepG2 CAGA-GFP TGF-b/SMAD3 reporter, GFP fluorescence, 18 h; TGF-beta stimulated, 500 pg/mL final; Potency, µM (titrated, usually from 46.1 µM), without a hit: top-dose activity, negative = inhibition, actives largely listed as inhibitors; actives 1.2% (n = 410,000); further: on the % scale 0 is the no-effect control and ±100 the full control effect; nearly all actives have a fitted effect of over 65% in size
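Read-out: total well GFP (ex488/em500-530) summed from mean per-cell fluorescence. Cells: HEPG2 CAGA-GFP, 1% FBS DMEM, 18 h at 37 degrees C with 500 pg/mL final TGF-beta. Unstimulated wells served as the full-inhibition control; stimulated DMSO wells = 0%.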
Starred values were filed as active, the others as inactive; i = inactive; u = inconclusive; x = no result given. Compounds with a hit are over-represented: about 3.8% of the library has one in this group of screens. The call rests on the fitted dose curve; in most records, active means well fitted curve in the direction sought with a large enough effect; inconclusive means small, poorly fitted or top-dose-only effect, or another doubt; inactive means no such curve, though single readings can be large; an effect the other way counts as inactive or inconclusive. Potency means the concentration at half of the fitted maximal effect.

SMILES | Nrf2 inh | A549 viability | S2 tox | HepG2 tox | ATXN2 expr inh | TGFb SMAD3 inh
COc1ccccc1C(=O)OC(C)CN1CCN(C)CC1 (centres undefined) | u | -1% | i | 0% | x | 6%
O=C(Nc1ccc(-c2nc3ccccc3o2)cc1)c1ccc(N2CCOCC2)c([N+](=O)[O-])c1 | 16µM* | u | i | -36% | -9% | u
COc1ccc(C(=O)OCC(=O)NC(=O)NC2CCCC2)cc1[N+](=O)[O-] | -18% | 0% | i | -1% | 1% | 3%
CC(C)(C)C(=O)NNC(=O)C1CC1(c1ccccc1)c1ccccc1 (centres undefined) | -4% | -8% | i | 11% | -19% | 10%
Cc1ccc(-n2ncc(C(=O)NCc3ccc4c(c3)OCO4)c2C2CCN(C(=O)OC(C)(C)C)CC2)cc1C | 18µM* | -4% | x | -28% | x | u
CC1(C)CC(=O)C2=C(C1)Oc1nc3ccccc3cc1C2C(C#N)C#N (centres undefined) | u | u | u | -17% | -10% | 11µM*
CCOC(=O)c1c(CSC(=N)N)n(-c2ccc(C)cc2)c2cc(Br)c(OC(C)=O)cc12 | u | 9% | 25µM* | 11µM* | u | 22µM*
CCN(CC(=O)Nc1c(F)cccc1F)C(=O)CNC(=O)c1ccc(Br)o1 | 2% | -4% | i | 1% | 13% | 3%
COc1ccc(N(CC(=O)Nc2cccc(C)c2)S(=O)(=O)c2c(C)noc2C)cc1 | u | -6% | i | -16% | x | 5%
COc1cc(C#Cc2c(-c3cncn3C)n(C)c3ccc(-c4cc(OC)c(OC)c(OC)c4)cc23)cc(OC)c1 | u | -13% | i | -14% | u | u
O=CNc1cc(-c2cccc(F)c2)cn2c(-c3ccc(F)c(Cl)c3)cnc12 | x | x | i | -18% | u | -21%
COc1cc(C#N)ccc1OCC(=O)Nc1ccc(C)c(S(=O)(=O)N2CCOCC2)c1 | -29% | -2% | i | -29% | x | -28%
O=C(Nc1ccccc1N1CCOCC1)c1cnccn1 | -7% | 1% | i | -3% | x | 6%
Cc1cc(NS(=O)(=O)c2ccc(NC(=O)c3ccc([N+](=O)[O-])s3)cc2)nc(C)n1 | -11% | -7% | u | -26% | -14% | u
Cc1cccc(NC(=O)c2nc(S(C)(=O)=O)ncc2Cl)c1 | x | u | u | 20µM* | u | 7.9µM*
Cc1cccc(OCC(=O)Nc2ccc3c(c2)nc(CN2CCCCC2)n3C)c1 | u | 13% | i | -19% | 0% | u
Cc1ccc(NC(=O)c2ccc(S(=O)(=O)N3CCCC3)cc2)nc1 | -7% | -2% | i | 1% | 1% | 5%
C=CCC[C@H](Cc1ccc(F)cc1)C(=O)OC[C@H](Cc1c[nH]c2ccccc12)NC(=O)[C@@H](CC=C)CC(=O)N[C@H](CO)Cc1ccccc1 | u | u | u | -107% | 0% | 13µM*
O=C(Cn1c(-c2cccs2)cc2ccccc21)NCCCN1CCN(c2cccc(Cl)c2)CC1 | -1% | u | u | -47% | u | 13µM*
Cc1ccc(CNC(=O)CN2N=C(c3ccccc3)CCC2=O)cc1 | x | -1% | i | 2% | 4% | -1%
O=C(Cn1nc(-c2ccc(Cl)cc2)c2ccccc2c1=O)Nc1cccc(C(F)(F)F)c1 | u | 0% | u | -31% | -30% | 11µM*
CCOC(=O)N1CCN(S(=O)(=O)c2ccc(C(=O)N(CCCN(C)C)c3nc4ccc(Cl)cc4s3)cc2)CC1 | -21% | -8% | u | 11µM* | u | u
O=C(N/N=C\c1cccc(OC(=O)c2ccco2)c1)c1ccc2c(c1)OCO2 | 2.3µM* | -2% | i | 1% | -2% | 0%
Cc1ccc(NC(=O)CCNS(=O)(=O)c2ccc3c(c2)CCCC(=O)N3)cc1 | -1% | -4% | i | -23% | -10% | -1%
O=C(Nc1ccccc1)c1cc(C2CCCN(C(=O)C3CC3)C2)on1 (centres undefined) | x | x | i | 8.9µM* | 10µM* | 1%
SMILES | Nrf2 inh | A549 viability | S2 tox | HepG2 tox | ATXN2 expr inh | TGFb SMAD3 inh
Cc1ccc2c(C(=O)N3CCN(c4ccccc4)CC3)cc(-c3cccnc3)nc2c1C | 21µM* | u | i | -4% | -15% | -8%
C[C@@H](NCCCn1cnc2c(OCc3ccccc3)ncnc21)c1cccc2ccccc12 | -4% | -9% | u | 14µM* | u | u
CC(=O)Nc1ccc(OCC(O)Cn2c(C)nc3ccccc32)cc1 (centres undefined) | -16% | 5% | i | -3% | -2% | 0%
O=C(Nc1ccccc1)C(=O)Nc1ccccn1 | u | 3% | i | -45% | -18% | 0%
COc1cc(=O)n2c(c1C(=O)N(C)Cc1nonc1C)CCN(Cc1ccccc1F)CC2 | x | x | i | x | x | x
COc1ccc(-n2cccc2/C=C/[N+](=O)[O-])cc1 | 3% | -4% | x | -60% | u | 18µM*
Cc1cc(C)cc(-n2c3ccc(NC(=O)Cc4cccc5ccccc45)cc3c(=O)n2C)c1 | x | x | 0.56µM* | -11% | -27% | u
Cc1ccc(C)c(N2CCN(CCCNC(=O)c3ccc4nc(N5CCCCC5)sc4c3)CC2)c1 | u | u | i | -2% | 54% | -3%
CCC(=O)NC(c1cc(Cl)c2cccnc2c1O)C(C)C (centres undefined) | u | -3% | u | -42% | 7.1µM* | 2.8µM*
Cc1ccc(-c2c[n+](CC(=O)Nc3nc(-c4ccc(F)cc4)cs3)c3n2CCC3)cc1 | 9% | -3% | u | 18µM* | -17% | u
COc1ccc(C2=Nc3ccccc3NC(=O)C2N(Cc2ccc(F)cc2)C(=O)c2ccco2)cc1 (centres undefined) | x | x | u | -31% | 4% | u
COCCCn1c(N)c(-c2nc3ccccc3n2C)c2nc3ccccc3nc21 | 21µM* | -16% | x | -6% | u | -19%
O=c1[nH]cc(CCc2ccccc2)c2ncncc12 | 1% | 5% | x | x | x | x
COc1ccc(-c2cccc(NC(=O)c3ccco3)c2)nn1 | 5% | 3% | i | 0% | -6% | 12%
COc1ccc(C(=O)NCCCNC(=O)c2cnccn2)cc1Br | -3% | 1% | i | 8% | 2% | 3%
Cc1cc(F)ccc1S(=O)(=O)N1CCC2(CC1)OCCN2S(=O)(=O)c1cccs1 | 12µM* | -12% | i | -14% | -20% | -19%
COc1ccc2c(c1)Cc1sc(NC(=O)c3cccc(C)c3)nc1-2 | 21µM* | -13% | x | 0% | x | x
Cc1c(C(=O)N2CCC(C)CC2)oc2ccc(S(=O)(=O)N3CCC4(CC3)OCCO4)cc12 | 21µM* | 18% | i | -12% | -12% | -2%
